These results are taken from PubChem BioAssay (NCATS).

For test [1] the following is noted: Ebola virus entry assay, green fluorescence channel.
For test [2] the following is noted: Ebola virus entry assay, blue channel fluorescence.
For test [3] the following is noted: Ebola virus entry assay, ratio channel.
The conditions of test [4]: Ebola virus entry assay, reporter ratio channel; Channel type: primary.

Unmarked numbers belong to inactive results. For part of these data: Entries with a potency or affinity are not part of this list. Active and inactive are the calls of the source. How the calls were made is not given here.
Wherever efficacy is given: 0% is about no effect.

A word on the AC50: it is the concentration at which the activity in the assay is half-maximal. Turning to `C[C@H]1C[C@H]2[C@@H]3CCC4=CC(=O)C=C[C@]4(C)[C@@]3(Cl)[C@@H](O)C[C@]2(C)[C@@]1(O)C(=O)CO`, the efficacy in test [1] was 103%. In addition, the AC50 in test [2] was 25.1 µM (active); in test [3], 20 µM (active); in test [4], 20 µM (active).
Regarding `CNCCC(Oc1ccccc1OC)c1ccccc1` (stereo not drawn), the efficacy in test [1] was 84.9%. In addition, the AC50 in test [2] was 22.4 µM (active); in test [3], 17.8 µM (active); in test [4] it was 17.8 µM (active).
As to `CC(C)(C)C(=O)OCOC(=O)C1N2C(=O)CC2S(=O)(=O)C1(C)C` (stereo not drawn), the efficacy in test [1] was 65.1%. Further, the figures for the half-maximal activity concentration (AC50) in test [2], in test [3] and in test [4] were 3.98 µM (active), 3.16 µM (active) and 3.16 µM (active), respectively.
Turning to `CCNC(=O)N1CCN(CCCC(c2ccc(F)cc2)c2ccc(F)cc2)CC1`, in test [1], the efficacy is 111%. Besides, the figures for the AC50 in test [2], in test [3] and in test [4] were 12.6 µM (active), 11.2 µM (active) and 11.2 µM (active), respectively.
`Nc1c2ccccc2nc2ccccc12`: the efficacy in test [1] was 59%. Also, the molecule was classed as inactive in test [2], in test [3] and in test [4].
For the molecule `CO[C@@H]1[C@@H](OC)[C@H](C)[C@@](O)(CC(=O)O)O[C@H]1[C@H](C)[C@H]1O[C@@]2(CC[C@@](C)([C@H]3CC[C@@](C)([C@@H]4O[C@@H]([C@H]5O[C@](C)(O)[C@H](C)C[C@@H]5C)C[C@@H]4OC4C[C@H](OC)[C@@H](OC)[C@H](C)O4)O3)O2)C[C@H](O)[C@H]1C` (stereo partly drawn), the efficacy in test [1] is -69.9%. Moreover, the AC50 in test [2] is 1.58 µM (active); in test [3], 1 µM (active); in test [4], 1 µM (active).
As for `CCOC(=O)C1=C(C)NC(C)=C(C(=O)OCC)C1c1ccccc1/C=C/C(=O)OC(C)(C)C`, in test [1], the efficacy was 50%. Also, the molecule was called inactive in test [2], in test [3] and in test [4].
For the molecule `CN1CCN(C2Cc3ccccc3Sc3ccc(Cl)cc32)CC1` (stereo not drawn), the efficacy in test [1] was 95.7%. Besides, the AC50 in test [2], in test [3] and in test [4] was 5.01 µM (active) each time.
`CC1=C(C(=O)OC(C)C)C(c2cccc([N+](=O)[O-])c2)C(C(=O)OC2CN(C(c3ccccc3)c3ccccc3)C2)=C(N)N1` (stereo not drawn): the efficacy in test [1] was -152%. Besides, the values for the AC50 in test [2], in test [3] and in test [4] were 39.8 µM (active), 28.2 µM (active) and 28.2 µM (active), respectively.
As for `COc1ccccc1N1CCN(CC(O)COc2cccc3ccccc23)CC1` (stereo not drawn), the efficacy in test [1] was -101%. Also, the AC50 was 28.2 µM (active) in test [2], 12.6 µM (active) in test [3] and 12.6 µM (active) in test [4].
Consider `O=C(NC1CCN(CCc2c[nH]c3ccccc23)CC1)c1ccccc1`, for which the efficacy in test [1] was 90.8%. In addition, the AC50 is 25.1 µM (active) in test [2], 35.5 µM (active) in test [3] and 35.5 µM (active) in test [4].
`COc1cccc(CCc2ccccc2OCC(CN(C)C)OC(=O)CCC(=O)O)c1` (stereo not drawn): the efficacy in test [1] is 95.8%. Besides, the concentration at half-maximal activity (AC50) is 1.78 µM (active) in test [2], 2 µM (active) in test [3] and 2 µM (active) in test [4].
With `CCCCN1CCCC1C(=O)Nc1c(C)cc(C)cc1C` (stereo not drawn), in test [1], the efficacy was 111%. Further, the result in test [2], in test [3] and in test [4] was inactive.
Turning to `CC(NCCC(c1ccccc1)c1ccccc1)c1ccccc1` (stereo not drawn), the efficacy in test [1] is -189%. Moreover, the AC50 in test [2] is 2 µM (active); in test [3], 2.51 µM (active); in test [4], 2.51 µM (active).
Turning to `O=C(CCCN1CCC(O)(c2cccc(C(F)(F)F)c2)CC1)c1ccc(F)cc1`, the efficacy in test [1] is 61.9%. Also, the concentration at half-maximal activity (AC50) in test [2] was 25.1 µM (active); in test [3], 20 µM (active); in test [4], 20 µM (active).
Take `CC(C(O)c1ccc(O)cc1)N1CCC(Cc2ccccc2)CC1` (stereo not drawn): in test [1], the efficacy is 92.8%. The AC50 in test [2] is 17.8 µM (active); in test [3] it was 28.2 µM (active); in test [4], 28.2 µM (active).
On to `C[C@@]12C(=O)OC(=O)[C@]1(C)C1CCC2O1`, for which the efficacy in test [1] was 65.6%. For the same molecule, the concentration at half-maximal activity (AC50) in test [2] was 5.62 µM (active); in test [3], 7.94 µM (active); in test [4], 7.94 µM (active).
For the molecule `[O-][n+]1ccccc1SSc1cccc[n+]1[O-]`, in test [1], the efficacy is 40.7%. Moreover, the AC50 in test [2], in test [3] and in test [4] was 1.26 µM (active) each time.
For `O=C1[C@H]2CCCC[C@H]2C(=O)N1CCCCN1CCN(c2nsc3ccccc23)CC1`, the efficacy in test [1] was 104%. In addition, the results for the AC50 in test [2], in test [3] and in test [4] were 20 µM (active), 17.8 µM (active) and 17.8 µM (active), respectively.
Regarding `CN(C)CCOc1ccccc1Cc1ccccc1`, the efficacy in test [1] is 74.8%. In addition, the AC50 is 3.55 µM (active) in test [2], 3.16 µM (active) in test [3] and 3.16 µM (active) in test [4].
With `C[C@@H]1C[C@H]2[C@@H]3C[C@H](F)C4=CC(=O)C(Cl)=C[C@]4(C)[C@@]3(F)[C@@H](O)C[C@]2(C)[C@@]1(O)C(=O)CO`, in test [1], the efficacy was 76%. In addition, the concentration at half-maximal activity (AC50) in test [2] and in test [4] was 39.8 µM (active) throughout. Also, in test [3], the result was inactive.
For `CN1CCC(=C2c3ccccc3CCc3sccc32)CC1`, the efficacy in test [1] was 69.4%. The half-maximal activity concentration (AC50) in test [2], in test [3] and in test [4] was 8.91 µM (active) in each case.
Regarding `CN1CCCC(CC2c3ccccc3Sc3ccccc32)C1` (stereo not drawn), the efficacy in test [1] is -153%. The AC50 in test [2] was 5.62 µM (active); in test [3], 3.16 µM (active); in test [4], 3.16 µM (active).
Regarding `CSc1ccc2c(c1)C(N1CCN(C)CC1)Cc1ccccc1S2` (stereo not drawn), the efficacy in test [1] was -190%. The results for the AC50 in test [2], in test [3] and in test [4] were 3.55 µM (active), 3.16 µM (active) and 3.16 µM (active), respectively.
In the case of `O=C1OC2(c3ccccc31)c1cc(I)c(O)c(I)c1Oc1c2cc(I)c(O)c1I`, the efficacy in test [1] was 162%. Moreover, the molecule was called inactive in test [2] and in test [3]. In addition, in test [4], the AC50 was 39.8 µM (active).
As to `N#C/C(=C1/SC[C@@H](c2ccc(Cl)cc2Cl)S1)n1ccnc1`, the efficacy in test [1] was 68.3%. Further, the AC50 in test [2] and in test [4] was 39.8 µM (active) each time. Further, the result in test [3] was inactive.
In the case of `CCOc1ccc(Cc2nccc3cc(OCC)c(OCC)cc23)cc1OCC`, in test [1], the efficacy was 94.1%. Moreover, the concentration at half-maximal activity (AC50) in test [2] and in test [4] was 39.8 µM (active) in each case. The outcome in test [3] was inactive.
